Results filed as inconclusive are left out. Activity calls are given as the source filed them. The call rests on the fitted dose curve; in most records, active means well fitted cell-killing curve with a large enough effect in the repeat runs; inconclusive means weak or mixed curves; inactive means flat fitted curve, though single readings scatter.
experiment: qHTS RealTime-Glo MT Cell Viability Assay in HepG2 cells - 16 hour (AID 1224885); settings: RealTime-Glo luminescence; series mostly up to 76.8 µM; activity change, negative = cytotoxic: at the top concentration; further: nearly all actives have a fitted effect of over 50% in size
From the text: U.S. Tox21 Program National Center for Advancing Translational Sciences [NCATS] NIH Chemical Genomics Center [NCGC] U.S. Environmental Protection Agency [EPA] National Institutes of Environmental Health Sciences [NIEHS] National Toxicology Program [NTP] U.S. Food and Drug Administration [FDA] Tox21 Assay Overview: Measure of cell viability is critical in the cell-base assay. Analysis of cell viability is necessary for the characterization of cell responses to cytotoxic drugs and environmental stress. A RealTime-Glo MT Cell Viability Assay to monitor cell viability in real time of continues cell culture during 40 hours of compound treatment was used to screen Tox21 10K library compounds in HepG2 cells. The RealTime-Glo MT Cell Viability Assay is a nonlytic, homogeneous, bioluminescent method to measure cell viability in real time using a simple, plate-based method. The assay involves adding NanoLuc luciferase and a cell-permeant prosubstrate to cells in culture. Viable cells reduce the proprietary prosubstrate to generate a substrate for NanoLuc luciferase. This substrate diffuses from cells into the surrounding culture medium, where it is rapidly used by the NanoLuc Enzyme to produce a luminescent signal. The signal correlates with the number of viable cells, making the assay well suited for cytotoxicity studies.
Tox21 Assay Protocol Summary: The mixture of HepG2 cell suspension and reagents were dispensed at 600cells/6 ul/well in 1536-well tissue culture treated black solid bottom plates using a Multidrop dispenser. After the assay plates were incubated at a 37 C/5% CO2 incubator for 5 hours, 23 nL of compounds dissolved in DMSO, positive and negative controls was transferred to the assay plate by a pintool work station. The plates were incubated at 37 C for 40 hours. The luminescence intensity were measured at 0h, 8h, 16h, 24h, 32h and 40h time points using ViewLux plate reader during compound treatment.
On the % scale 0 is the no-effect control and ±100 the full control effect; potency means the concentration at half of the fitted maximal effect.

SMILES	activity change, negative = cytotoxic	Potency
C1CCSC1	-1.86% (inactive)	
CCN(CC)c1ccc(C=O)c(O)c1	0.853% (inactive)	
C[C@H]1O[C@@H](O[C@H]2CC[C@@]3(C)[C@H](CC[C@@H]4[C@@H]3C[C@@H](O)[C@]3(C)[C@@H](C5=CC(=O)OC5)CC[C@]43O)C2)C[C@H](O)[C@@H]1O[C@H]1C[C@H](O)[C@H](O[C@H]2C[C@H](O)[C@H](O[C@@H]3O[C@H](CO)[C@@H](O)[C@H](O)[C@H]3O)[C@@H](C)O2)[C@@H](C)O1	-15.3% [at 35.3 µM] (inactive)	
CCCCCCCCCCCC(=O)Cl	2.78% (inactive)	
O=S(=O)(c1ccc(OCc2ccccc2)cc1)c1ccccc1O	-20.9% (inactive)	
COc1c(Br)cc(Br)c(C)c1Br	-15.7% (inactive)	
O=C(N[C@H](CO)[C@H](O)c1ccc([N+](=O)[O-])cc1)C(Cl)Cl	7.78% (inactive)	
ClC(c1ccccc1)(c1ccccc1)c1ccccc1	-5.91% (inactive)	
Nc1cc([N+](=O)[O-])ccc1Cl	0.762% (inactive)	
CC1CCC(C(C)(C)O)CC1 (stereo not given)	2.85% (inactive)	
CN1CCN(c2ccccc2/C=C2\SCCN(c3ccc(Cl)c(Cl)c3)C2=O)CC1		43.6 µM (active)
c1ccc2cc3c4ccccc4c4ccccc4c3cc2c1	-1.97% (inactive)	
CCCCCCCCCCCCCCCCC(C(=O)O)C(O)(CC(=O)O)C(=O)O (stereo not given)	-10.3% [at 35.3 µM] (inactive)	
CCC(C)(C)c1ccc(CC(C)CN2C[C@@H](C)O[C@@H](C)C2)cc1 (stereo not given in full)	-16.5% [at 35.3 µM] (inactive)	
CC/C(=C(/c1ccc(O)cc1)c1ccc(OCCN(C)C)cc1)c1ccccc1		28.8 µM (active)
O=C(CCCCCCCCc1cccnc1)N1CCC(C=C(c2ccccc2)c2ccccc2)CC1		49 µM (active)
COc1cc(OC)nc(NC(=O)NS(=O)(=O)Nc2ccccc2C(=O)N(C)C)n1	-1.02% (inactive)	
NCc1ccco1	-1.01% (inactive)	
Cc1ccc(C2OC[C@@H]3OC(c4ccc(C)cc4)O[C@H]([C@H](O)CO)[C@@H]3O2)cc1 (stereo not given in full)	3% (inactive)	
O[Si](c1ccccc1)(c1ccccc1)c1ccccc1	-16.9% (inactive)	

SMILES	activity change, negative = cytotoxic	Potency
CCCCCCCCCC[N+](C)(CCCCCCCCCC)CCC[Si](OC)(OC)OC		49 µM (active)
C=C[Si](C)(C)Cl	-9.49% [at 6.97 µM] (inactive)	
CC1=C(/C=C/C(C)=C/C=C/C(C)=C\C(=O)O)C(C)(C)CCC1	-8.77% (inactive)	
CC(C=O)c1ccccc1 (stereo not given)	-0.21% (inactive)	
[Cl][Eu]([Cl])[Cl]	-23.9% (inactive)	
CCOc1nc(F)cc2nc(S(=O)(=O)Nc3c(Cl)cccc3C(=O)OC)nn12	-1.89% (inactive)	
C=Cc1ccncc1	3.24% (inactive)	
CCOC(=O)[C@H](O)[C@@H](O)C(=O)OCC	-1.96% (inactive)	
CCOC(=O)OC(=O)OCC	0.623% (inactive)	
N#CCCOCCC#N	-7.67% (inactive)	
Cc1c(Cl)c(=O)oc2cc(O)ccc12	-11.8% (inactive)	
c1ccc(-c2ccccc2-c2ccccc2)cc1	-1.9% (inactive)	
N#Cc1nc(Cl)c(Cl)c(Cl)c1Cl		21.9 µM (active)
C=COCCCC	-6.32% (inactive)	
CC(=O)Nc1ccc(N=Nc2cc(C)ccc2O)cc1	-8.81% (inactive)	
Cc1cc(F)ccc1-c1cc(N2CC[C@@H](O)[C@H]2CO)ncc1N(C)C(=O)C(C)(C)c1cc(C(F)(F)F)cc(C(F)(F)F)c1		38.3 µM (active)
CC(C)=NNC(N)=S	-1.04% (inactive)	
Nc1cccnc1N	2.38% (inactive)	
CCc1c(C)cc(N)c(CC)c1N	-1.49% (inactive)	
Cc1ccc(Cl)c(N)c1Cl	-15.2% (inactive)	

— PubChem BioAssay (Tox21)
